The campaign covered roughly 330,000 compounds. About 5,800 (1.8%) were called active. Cut-off read from the data, not from the text of the source: active = inhibition mostly above about 38% (no sharp cut-off); inactive = mostly below about 40%. What follows is part of a selection rich in actives, with near analogues and random picks from the rest.
What follows are compounds tested against Orexin/Hypocretin receptor type 1 (Homo sapiens) (UniProt O43613) (assay: blocks the human orexin 1 receptor (AID 485270;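 note: 0% = agonist challenge alone and 100% = reference antagonist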)). Conditions: OX1R-expressing cells, FRET antagonist read-out; at 6.6 µM; active compounds read high.
Sequence of Orexin/Hypocretin receptor type 1 (Homo sapiens) (O43613 whole entry, looked up): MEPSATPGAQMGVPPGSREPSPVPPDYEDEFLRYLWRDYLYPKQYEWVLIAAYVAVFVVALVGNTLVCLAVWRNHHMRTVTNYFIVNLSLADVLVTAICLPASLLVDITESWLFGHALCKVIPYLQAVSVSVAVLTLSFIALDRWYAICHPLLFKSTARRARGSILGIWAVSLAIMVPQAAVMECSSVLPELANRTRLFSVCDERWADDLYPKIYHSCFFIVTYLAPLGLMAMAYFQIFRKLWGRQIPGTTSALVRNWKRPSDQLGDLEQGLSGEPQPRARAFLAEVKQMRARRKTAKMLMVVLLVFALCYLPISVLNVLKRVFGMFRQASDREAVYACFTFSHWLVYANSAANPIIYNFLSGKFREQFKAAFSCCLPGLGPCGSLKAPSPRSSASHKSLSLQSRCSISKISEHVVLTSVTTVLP

inhibition, inactive:
CCN(C(=O)CSc1cccc[n+]1[O-])c1ccccc1 0.91%
CC(CNC(=O)Cn1cnc2c(OCc3ccccc3)ncnc21)c1ccccc1 (stereo not given) 3.56%
CC(=O)c1c(C)[nH]c(C(=O)COC(=O)CCOc2ccc(C)cc2)c1C 11.2%
C[C@H](CO)N1C[C@H](C)[C@@H](CN(C)C(=O)Nc2ccc3c(c2)OCO3)Oc2c(cccc2N(C)C)C1=O -4.67%
Cc1cc(NC(=O)COc2ccccc2C#N)no1 4.54%
Cc1ccc(-c2noc(CSc3nnc(-c4ccccc4)n3C)n2)cc1 14.3%
Nc1cccnc1Sc1ccccc1 15.4%
CC(C)(C)c1cnnn1-c1ccc([N+](=O)[O-])cc1 29.6%
CC(=O)C[C@H](O)CC(=O)[C@@H]1OC(=O)[C@@H](C)C/C=C\Cc2ccccc21 0.77%
C/C(N)=C(/C#N)C(=O)COC(=O)c1cc(-c2cccc(Br)c2)nc2ccccc12 44.3%
COc1ccc(-c2cc3ncccc3cn2)cc1 21.6%
Cc1cccc(NC(=O)c2ccc3c(=O)n(CC4CCCO4)c(=S)[nH]c3c2)c1 (stereo not given) 17.1%
CCOC(=O)C1CCN(C(=O)CN2C(=O)NC(C)(c3ccc4cc(OC)ccc4c3)C2=O)CC1 (stereo not given) 9.95%
O=C(Nc1cccnc1Cl)c1cc(-c2cccc(Cl)c2)on1 11.7%
Cc1noc(C)c1NC(=O)Nc1ccc2c(c1)C(=O)N([C@H](C)CO)C[C@H](C)[C@@H](CN(C)C(=O)Nc1ccccc1)O2 -3.75%
COc1ccc(/C=N/NC(=O)c2ccc3c(c2)OCCO3)c(OC)c1 22.9%
Cc1ccnc(SCC(=O)Nc2cccc(S(=O)(=O)N3CCOCC3)c2)n1 5.6%
CCOC(=O)C1CCN(CC(=O)Nc2ccc(OC)c(S(=O)(=O)N3CCCCC3)c2)CC1 7.12%
c1coc(CNc2ncnc3ccccc23)c1 37.9%
COc1ccc(CCOC2OC(CO)C(OC(=O)/C=C/c3ccc(O)c(OC)c3)C(O[C@H]3O[C@@H](C)[C@H](O)[C@@H](O)[C@H]3O)C2O)cc1O (stereo not given in full) 3.08%
CCOC(=O)Cc1ncccc1C(=O)Nc1ccc(OC)cc1 25.1%
O=C(CSc1nnc(-c2ccc([N+](=O)[O-])cc2)o1)Nc1ccccn1 20.6%
CC(C)n1cnc2c(NCc3ccccc3)cc(N[C@@H](CO)Cc3ccccc3)cc21 33.2%
O=C1C(=O)N(CCN2CCOCC2)C(c2cccc(Cl)c2)/C1=C(/O)c1ccc2c(c1)OCO2 (stereo not given) 13.6%
COc1ccc(C(=O)OCC(=O)Nc2ccc3[nH]c(=O)[nH]c3c2)c(OC)c1OC 18%
Cc1nn(-c2ccccc2)c(Cl)c1/C=N/NC(=O)c1nn(C)cc1[N+](=O)[O-] 41.5%
Cc1ccc2c(c1)C1C[N+](C)(CC(=O)c3ccccc3)CCC1N2C(=O)c1ccccc1Cl (stereo not given) 7.24%
Cc1cccc(-c2noc(-c3ccc(F)cc3)n2)c1 1.69%
CCC(C)(C)NC(=O)C(c1ccccn1)N(C(=O)c1csnn1)c1ccccc1 (stereo not given) 6.1%
O=C(Cc1cccs1)NCc1cccc(C(F)(F)F)c1 -2.11%
CC[C@]12c3[nH]c4ccc(OC)cc4c3CCN1C(=O)C(CC(=O)NCCN1CCOCC1)C[C@@H]2C(=O)N1CCN(C(=O)C2CC2)CC1 (stereo not given in full) 17.4%
CC(C)c1ccc(C(=O)OC2CCOC2=O)cc1 (stereo not given) 27.2%
CCC(C(=O)NCc1ccc(OC)cc1)n1nc(C)n2c(cc3occc32)c1=O (stereo not given) 9.82%
CN(C(=O)CSc1nnnn1-c1ccccc1)C1CCCCC1 9.05%
COc1ccc(C(CNC(=O)c2ccc(S(=O)(=O)Nc3ccccc3C)cc2)N2CCOCC2)cc1 (stereo not given) 8.1%
Cc1noc(C)c1NC(=O)Nc1ccc2c(c1)C(=O)N([C@H](C)CO)C[C@H](C)[C@@H](CN(C)C(=O)Nc1ccc(C(F)(F)F)cc1)O2 7.42%
CN(C)C(=O)CCc1ccc2c3c([nH]c2c1)[C@]1(CCc2ccccc2)[C@@H](C(=O)N2CCCCC2)C[C@H](CC(=O)NCCC2=CCCCC2)C(=O)N1CC3 10.4%
O=C(COC(=O)c1ccc([N+](=O)[O-])o1)NC12CC3CC(CC(C3)C1)C2 23.2%
COc1ccc2oc(=O)c(C(=O)N3CCCC3)cc2c1 0.49%
CN(CC(=O)O)C(=O)c1ccccc1 11.7%
Cn1cccc1C(=O)OCC(=O)NCCc1ccccc1 5.82%
COc1ccc(NS(=O)(=O)c2ccc(C(=O)Nc3c(C)n(C)n(-c4ccccc4)c3=O)cc2)cc1 8.89%
CN(CC(=O)NCCc1ccc(S(N)(=O)=O)cc1)CC(=O)Nc1ccc(Cl)cc1 3.5%
Nn1c(SCC(=O)NC2CCCc3ccccc32)nnc1C1CC1 (stereo not given) 8.92%
Cc1ccc(NC(=O)CSc2nnc(CNC(=O)c3ccccc3F)o2)cc1Cl 13.1%
Cc1ccc(CCNC(=O)c2ccc3nc4ccccc4c(=O)n3c2)cc1 -3.55%
CCOc1ccc(N(CC)S(=O)(=O)c2cccc3nsnc23)cc1 21.1%
c1ccc2sc(NN=C3CCCC3)nc2c1 3.98%
COc1ccc(CCNC(=O)c2cc3sccc3n2C)cc1OC 20.4%
O=C(COC(=O)c1cc(S(=O)(=O)N2CCOCC2)ccc1F)NC1CC1 8.42%
COc1ccc(C)cc1S(=O)(=O)N1CCN(S(=O)(=O)c2cc(C(=O)O)ccc2C)CC1 26.6%
O=[N+]([O-])c1ccc(NCCCO)c(C(F)(F)F)c1 28.9%
Cc1c(NC(=S)Nc2ccccc2)c(=O)n(-c2ccccc2)n1C 6.12%
CCCCC(=O)Nc1cc(C)c2c(=O)oc3ccccc3c2n1 1.27%
CN(C(=O)c1cccc(NC(=O)Cc2ccc([N+](=O)[O-])cc2)c1)C1CCC1 2.95%
COc1ccc(S(=O)(=O)N(C)C[C@H]2Oc3ccc(NS(=O)(=O)c4cccs4)cc3CC(=O)N([C@H](C)CO)C[C@H]2C)cc1 8.61%
O=C(OCC(=O)N1CCCCCC1)c1ccc(Cl)nc1 9.15%
CC1CCN(c2oc(-c3ccccc3F)nc2C#N)CC1 9.88%
COc1ccc2c(Cl)c(C(=O)NCc3ccco3)sc2c1 5.49%
O=S(=O)(NCC1CN(S(=O)(=O)c2ccc3c(c2)OCCO3)C1)c1c(F)cccc1F 3.02%
Cc1ccc(C)c(N2CCN(C(=O)CCc3nc(-c4cccc(C(F)(F)F)c4)no3)CC2)c1 5.16%
COc1ccc(CNC(=O)COC(=O)C(CCSC)N2C(=O)c3ccccc3C2=O)cc1 (stereo not given) 9.55%
O=C(NCCC1CCCCN1S(=O)(=O)c1cccs1)C(=O)Nc1ccc(F)cc1F (stereo not given) 12.6%
CCCN(CC1CC1)C(=O)COC(=O)c1ccc(C)cc1O 10.6%
CN(C)/C=C(/C(=O)c1ccc(Cl)c(Cl)c1)c1nnnn1-c1ccccc1 4.6%
CCOc1ccc(Br)cc1S(=O)(=O)Nc1ccc(S(=O)(=O)Nc2cc(C)on2)cc1 -0.05%
COC(=O)c1ccc(/C=C/c2c(-c3ccc(OC)cc3)sc3ccccc23)cc1 5.48%

inhibition, active:
COCCNC(=O)Nc1ccc2nc(-c3ccco3)c(-c3ccco3)nc2c1 113%
CC(=O)Nc1ccc(NC(=O)CSCc2cnn(-c3ccccc3)c2-n2cccc2)cc1 39.8%
C=CCSc1nsc(NC(=O)Nc2cccc(C(C)=O)c2)n1 58.4%
O=c1[nH]c(=O)c2nc3ccccc3nc2[nH]1 53.3%
O=[n+]1c2c(n([O-])c3cc(Br)ccc31)CCC2 66%
COc1cccc(/C=N/Nc2cc(C)nc(-c3ccccc3O)n2)c1O 107%
COc1ccccc1NC(=O)CN(c1ccccc1OC)S(=O)(=O)c1ccccc1 75.8%
CNC(=O)c1cccc2nc3ccccc3nc12 61.4%
CCOc1ccc(NC(=O)CCS(=O)(=O)c2cccc3nsnc23)cc1 85.9%
N#Cc1c(NC(=O)CCCN2C(=O)c3ccccc3C2=O)oc(-c2ccccc2)c1-c1ccccc1 48.7%
Cn1nc(-c2ccc(Cl)cc2)c2cc(C(=O)NCc3ccco3)sc21 56.6%
Cc1cc[n+](-c2[nH]c(=O)sc2/C=N/NC(=O)c2ccccc2[O-])cc1C 67.1%
O=C(COC(=O)c1ccccn1)NNC(=O)c1ccc([N+](=O)[O-])cc1 57.2%
O=C(Nc1ccc(Cl)c(Cl)c1)N1CC=C(c2ccccc2)CC1 56.1%
CCOc1cc(/C=C(\C#N)c2nc(-c3cccs3)c(NC(C)=O)s2)ccc1O 65.7%
COc1ccccc1CCNC(=O)C(=O)NCCC1CCCCN1S(=O)(=O)c1cccs1 (stereo not given) 57.5%
CN1c2ccc(C=O)c3c(C=O)ccc(c23)N(C)C1(C)C 38.9%
CC(=O)c1c(C)[nH]c(C(=O)COC(=O)c2cccc(S(=O)(=O)N(C)c3ccccc3)c2)c1C 69.6%
